Among the data in PubChem BioAssay (NCATS) are Potency values, retold here.

Records with an inconclusive call do not appear. Calls of active or inactive are those of the source. Calls follow the shape of the dose curve; as a rule, active = well fitted curve in the direction sought with a large enough effect; inconclusive = small, poorly fitted or top-dose-only effect, or another doubt; inactive = no such curve, though single readings can be large; an effect the other way counts as inactive or inconclusive.

A short description of experiment [1]: qHTS of pediatric cancer cell lines to identify multiple opportunities for drug repurposing: Confirmatory screen for U-2 OS cells (AID 1347122). Also: nearly all actives have a fitted effect of over 65% in size. Also: potency is read from the fitted curve at half-maximal effect. Summed up:
(§1)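 Viability after 48 h compound treatment at 37C, 500-1,000 cells/well, read as ATP luminescence with CellTiter-Glo. Primary screens used 11-point (MIPE, 0.78 nM-46 µM) or 8-point (NPC, 0.59 nM-46 µM) final concentrations; follow-up screens used 11-point dilutions.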

Experiment [2] in a line: qHTS of pediatric cancer cell lines to identify multiple opportunities for drug repurposing: Confirmatory screen for Rh41 cells (AID 1347123).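 Also: 48 h compound exposure; nearly all actives have a fitted effect of over 60% in size.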 Also: potency is read from the fitted curve at half-maximal effect. Summed up: as §1
On the technique in general: In qHTS, concentration-response curves come from the screen itself.

Experiment [3] is described as follows: qHTS of pediatric cancer cell lines to identify multiple opportunities for drug repurposing: Confirmatory screen for Rh30 cells (AID 1347126). Also: nearly all actives have a fitted effect of over 55% in size. Also: potency is read from the fitted curve at half-maximal effect. In short, it runs like this:
as §1

Experiment [4] in a line: qHTS of pediatric cancer cell lines to identify multiple opportunities for drug repurposing: Confirmatory screen for Saos-2 cells (AID 1347127). Also: nearly all actives have a fitted effect of over 60% in size. Also: potency is read from the fitted curve at half-maximal effect. Summed up:
as §1

The nature of experiment [5]: qHTS of pediatric cancer cell lines to identify multiple opportunities for drug repurposing: Confirmatory screen for SK-N-SH cells (AID 1347129).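 Also: cells exposed to compound for 48 h before viability read; nearly all actives have a fitted effect of over 60% in size.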 Also: potency is read from the fitted curve at half-maximal effect. Summed up:
as §1

Experiment [6] relates to Zika virus NS2B-NS3 protease. The experiment is described as follows: Primary screen GU AMC qHTS for Zika virus inhibitors (AID 1347154). Also: nearly all actives have a fitted effect of over 70% in size. In short, it runs like this:
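Unlinked Zika NS2B hydrophilic domain–NS3 protease complex at 25 nM in 10 mM Tris-HCl pH 8.0, 0.01% Tween 20, with an AMC peptide substrate. Fluorescence change (340/450 nm) over 15 min at room temperature, normalized to controls, fitted to 4-parameter Hill.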

Experiment [7] can be described thus: qHTS of pediatric cancer cell lines to identify multiple opportunities for drug repurposing: Confirmatory screen for RD cells (AID 1347124).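 Also: cells exposed to compound for 48 h before viability readout; nearly all actives have a fitted effect of over 65% in size.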 Also: potency is read from the fitted curve at half-maximal effect. In short, it runs like this: as §1
A short description of experiment [8]: qHTS of pediatric cancer cell lines to identify multiple opportunities for drug repurposing: Confirmatory screen for Rh18 cells (AID 1347125). Also: nearly all actives have a fitted effect of over 55% in size. Also: potency is read from the fitted curve at half-maximal effect. In short, it runs like this:
as §1

A short description of experiment [9]: qHTS of pediatric cancer cell lines to identify multiple opportunities for drug repurposing: Confirmatory screen for OHS-50 cells (AID 1347128).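 Also: compound exposure lasted 48 h at 37 degrees C; nearly all actives have a fitted effect of over 55% in size.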 Also: potency is read from the fitted curve at half-maximal effect. Summed up:
as §1

Experiment [10] has as its system Zika virus NS2B-NS3 protease (unlinked complex). The experiment is described as follows: Primary screen GU Rhodamine qHTS for Zika virus inhibitors: Unlinked NS2B-NS3 protease assay (AID 1347159). Also: nearly all actives have a fitted effect of over 60% in size. In short, it runs like this:
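Percent inhibition derives from the 15-min fluorescence change (ex 480, em 540 nm), normalized to no-enzyme and no-inhibitor wells. Reactions contained 25 nM NS2B-NS3 complex and 1.5 microM substrate in 10 mM Tris-HCl pH 8.0.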

Experiment [11] deals with Zika virus NS2B-NS3 protease (linked construct). The experiment can be described thus: Primary screen NINDS Rhodamine qHTS for Zika virus inhibitors (AID 1347160). Also: nearly all actives have a fitted effect of over 55% in size. Summed up:
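In 10 mM Tris-HCl pH 8.0 containing 0.01% Tween 20, linked NS2B-NS3 protease (25 nM final) is exposed to test compounds for 15 min. Cleavage of 1.5 microM Rhodamine110 substrate is tracked by fluorescence over 15 min.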

Regarding `COc1cc2ncnc(Nc3cccc(Br)c3)c2cc1OC`, the Potency result in experiment [1], in [4] and in experiment [6] was “inactive” in each case. The Potency in experiment [2] is 11700 nM (active); in [3], 9270 nM (active); in [5], 20900 nM (active).

For `C[C@@H](Oc1ccc2[nH]nc(C=Cc3cnn(CCO)c3)c2c1)c1c(Cl)cncc1Cl`, the Potency in [2] is 104 nM (active); in [7], 5220 nM (active); in [8], 3690 nM (active); in experiment [3], 4140 nM (active); in [4], 2610 nM (active); in [9] it was 4140 nM (active). Besides, the Potency entry in experiment [6] is “inactive”.

For the molecule `O=C(C=CC#Cc1cccc(NS(=O)(=O)c2ccccc2)c1)NO`, the Potency in experiment [2] is 1650 nM (active); in experiment [7], 5220 nM (active); in experiment [8], 2330 nM (active); in experiment [3] it was 5220 nM (active); in [4], 2930 nM (active); in experiment [9], 5850 nM (active). The Potency entry in experiment [6] was “inactive”.

For the molecule `COc1cc2c(cc1OC)[C@@H]1C(=O)c3ccc4c(c3O[C@@H]1CO2)C=CC(C)(C)O4`, the Potency in [1] was 329 nM (active); in [2], 13100 nM (active); in experiment [4] it was 3690 nM (active). The Potency entry in [9] and in [6] was “inactive” each time.

Regarding `COc1cccc2c1C(=O)c1c(O)c3c(c(O)c1C2=O)C[C@@](O)(C(=O)CO)C[C@@H]3O[C@H]1C[C@H](N)[C@@H](O)[C@H](C)O1`, the Potency is 293 nM (active) in [2]; 3290 nM (active) in [7]; 585 nM (active) in experiment [8]; 293 nM (active) in experiment [4]; 332 nM (active) in experiment [5].

`CC(C=CC(=O)NO)=C[C@@H](C)C(=O)c1ccc(N(C)C)cc1`: the Potency in experiment [2] was 1470 nM (active); in [7], 1310 nM (active); in [8] it was 928 nM (active); in experiment [4] it was 1850 nM (active); in experiment [5], 2960 nM (active).

Regarding `N#CNC(=NCCCCCCOc1ccc(Cl)cc1)Nc1ccncc1`, the Potency in [2] is 16.5 nM (active); in [7], 36.9 nM (active); in [8] it was 46.5 nM (active); in [3] it was 18.5 nM (active); in experiment [4] it was 20800 nM (active).

For `CS(=O)(=O)N1CCc2c(-c3cnc(N)nc3)nc(N3CCOCC3)nc21`, the Potency in experiment [2] is 1850 nM (active); in experiment [7], 1310 nM (active); in [8], 1850 nM (active); in [3], 1470 nM (active); in [4] it was 2330 nM (active); in experiment [5] it was 2640 nM (active). In addition, the Potency result in [6], in experiment [10] and in experiment [11] was “inactive” in each case.

As to `COc1ccc(S(=O)(=O)Nc2cccnc2Nc2ccc(O)cc2)cc1`, the Potency in experiment [1] was 827 nM (active); in experiment [7] it was 928 nM (active); in experiment [4] it was 522 nM (active). Also, the Potency entry in [8], in experiment [6], in [10] and in [11] was “inactive” throughout.

Regarding `O=C(C=CC=Cc1ccc2c(c1)OCO2)N1CCCCC1`, the Potency entry in [2], in experiment [7], in [8], in experiment [4], in [9] and in [5] was “inactive” each time.

As for `NC(=O)Nc1sc(-c2ccc(F)cc2)cc1C(N)=O`, the values for the Potency in [1] and in experiment [5] were 14700 nM (active) and 14800 nM (active), respectively. In experiment [6], the Potency entry was “inactive”.

With `Cc1ccc([N+](=O)[O-])cc1S(=O)(=O)N(C)N=Cc1cnc2ccc(Br)cn12`, the Potency in experiment [2] is 329 nM (active); in experiment [7] it was 4650 nM (active); in [8], 1310 nM (active); in experiment [4] it was 2330 nM (active); in [9], 465 nM (active); in [5], 235 nM (active). Moreover, the Potency entry in experiment [6] is “inactive”.

Turning to `CC(C(C)N1CC(=O)NC(=O)C1)N1CC(=O)NC(=O)C1` (stereo unspecified), the Potency result in experiment [2], in experiment [7], in experiment [8], in experiment [4], in experiment [5] and in experiment [6] was “inactive” throughout.

For `COC(=O)[C@@H]1[C@H]2C[C@@H]3c4[nH]c5ccccc5c4CCN3C[C@@H]2CC[C@@H]1O`, the Potency entry in experiment [2], in [7], in experiment [8], in experiment [3], in experiment [4] and in [9] was “inactive” each time. Besides, in experiment [6], the Potency result is “inactive”.

In the case of `CC(=O)N1CCN(c2ccc(OCc3nn(C)c(C)c3-c3cccc4c(CCCOc5cccc6ccccc56)c(C(=O)O)n(Cc5cccnc5)c34)cc2)CC1`, the Potency result in [1], in experiment [7], in experiment [8], in experiment [3], in experiment [9] and in [5] was “inactive” throughout.

In the case of `CCc1cc(C(C)=NOCc2ccc(C3CCCCC3)c(C(F)(F)F)c2)ccc1CN1CC(C(=O)O)C1`, the Potency entry in [1], in experiment [7], in experiment [8] and in [3] was “inactive” each time. For the same molecule, the Potency in experiment [4] was 14700 nM (active); in experiment [9], 23300 nM (active).

As to `CC1(C)O[C@@H]2C[C@H]3[C@@H]4CCC5=CC(=O)C=C[C@]5(C)[C@@H]4[C@@H](O)C[C@]3(C)[C@]2(C(=O)CO)O1`, the Potency result in experiment [2], in experiment [7], in experiment [8], in [4], in experiment [9] and in [6] was “inactive” each time.

As to `Cc1cnc(Nc2ccc(N3CCN(C)CC3)cc2)nc1Nc1cccc(S(=O)(=O)NC(C)(C)C)c1`, the Potency was 3290 nM (active) in experiment [2]; 7370 nM (active) in experiment [7]; 2930 nM (active) in [8]; 3690 nM (active) in [4]; 2930 nM (active) in experiment [9]. Moreover, the Potency result in experiment [6] is “inactive”.

In the case of `CCOC(=O)C1=C(C)NC(=S)NC1c1cccc(O)c1` (stereo unspecified), the Potency result in experiment [8], in experiment [5] and in [6] was “inactive” each time.

`CC(C)(N)c1ccc(-c2nc3ccccc3nc2-c2ccccc2)cc1`: the Potency result in [7], in experiment [10] and in experiment [11] was “inactive” in each case. For the same molecule, the Potency in experiment [8] was 1650 nM (active); in experiment [4] it was 737 nM (active); in [9], 369 nM (active).

Regarding `CCOC(=O)N1CCN([N+]([O-])=NOc2ccc([N+](=O)[O-])cc2C#N)CC1`, in experiment [2], the Potency is 18500 nM (active). Further, the Potency result in experiment [6] was “inactive”.

As to `C=CCNC1=C2C[C@@H](C)C[C@H](OC)[C@@H](O)[C@@H](C)C=C(C)[C@H](OC(N)=O)[C@@H](OC)C=CC=C(C)C(=O)NC(=CC1=O)C2=O`, the Potency in experiment [2] is 737 nM (active); in experiment [7], 131 nM (active); in [8], 585 nM (active); in experiment [9] it was 11700 nM (active); in [5], 1870 nM (active). Also, the Potency entry in experiment [6] is “inactive”.
